Data as given in PubChem BioAssay AID1159580 (chemical genetic matrix, 2015).
“And” between values parts separate entries of the source, which are not always exact repeats. Equal values may be shown once. Screen size: about 5,500 compounds; about 2,000 (36%) were called active. Not shown: some 18% with an inconclusive outcome. Rule as the data show it: active = normalized growth mostly below about 0.91 (no sharp cut-off); inconclusive = no clear call, values can overlap the other calls; inactive = mostly above about 0.92. Some of the results follow.

Experiment: chemical genetic growth profiling, strain panel (AID 1159580);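 also: tested at 20 µM; growth read once vehicle control cultures reached saturation at 30 °C; 1 = growth at the plate median or of vehicle wells; lower values mean less growth of the strain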
Details: S. cerevisiae deletion strains, growth OD

Measured: normalized growth

CC(C)CCCC(C)C1CCC2C3=CC[C@H]4C[C@@H](O)CC[C@]4(C)C3CC[C@@]21C (some centres not stated)
inactive: locus YAL021C, strain ccr4, active compounds read low 0.965 | locus YAL026C, strain drs2, active compounds read low 0.965 | locus YAL030W, strain snc1, active compounds read low 0.985 | locus YBL061C, strain skt5, active compounds read low 0.991 | locus YBR009C, strain hhf1, active compounds read low 1.02 | locus YBR021W, strain FUR4, active compounds read low 1.02 | locus YBR023C, strain chs3, active compounds read low 0.961 | locus YBR171W, strain sec66, active compounds read low 0.968 | locus YBR229C, strain ROT2, active compounds read low 1.02 | locus YBR231C, strain swc5, active compounds read low 0.967 | locus YBR279W, strain paf1, active compounds read low 0.991 | locus YCL011C, strain gbp2, active compounds read low 0.974 | locus YCL016C, strain dcc1, active compounds read low 0.979 | locus YCL029C, strain bik1, active compounds read low 0.994 | locus YCL061C, strain MRC1, active compounds read low 0.986 | locus YCL069W, strain vba3, active compounds read low 0.989 | locus YCR088W, strain abp1, active compounds read low 0.983 | locus YDL005C, strain med2, active compounds read low 0.997 | locus YDL035C, strain GPR1, active compounds read low 0.996 | locus YDL040C, strain nat1, active compounds read low 0.965 | locus YDL074C, strain BRE1, active compounds read low 0.965 | locus YDL101C, strain DUN1, active compounds read low 1.02 | locus YDL185W, strain tfp1, active compounds read low 1 | locus YDL192W, strain arf1, active compounds read low 0.981 | locus YDR001C, strain nth1, active compounds read low 0.985 | locus YDR069C, strain doa4, active compounds read low 0.98 | locus YDR101C, strain arx1, active compounds read low 0.988 | locus YDR150W, strain NUM1, active compounds read low 1.04 | locus YDR159W, strain sac3, active compounds read low 1.01 | locus YDR162C, strain NBP2, active compounds read low 0.958 | locus YDR195W, strain ref2 1.03 | locus YDR297W, strain sur2, active compounds read low 0.975 | locus YDR318W, strain mcm21, active compounds read low 1.01 | locus YDR334W, strain swr1, active compounds read low 0.948 | locus YDR335W, strain msn5, active compounds read low 0.967 | locus YDR388W, active compounds read low 0.994 | locus YDR392W, strain spt3, active compounds read low 0.863 | locus YDR502C, strain sam2, active compounds read low 0.977 | locus YEL003W, strain gim4, active compounds read low 0.976 | locus YEL037C, strain rad23, active compounds read low 0.975 | locus YEL061C, strain CIN8 (second series), active compounds read low 0.978 | locus YEL061C, strain CIN8, active compounds read low 1.01 | locus YER015W, strain faa2, active compounds read low 0.985 | locus YER016W, strain bim1, active compounds read low 0.998 | locus YER110C, active compounds read low 0.985 | locus YER111C, strain swi4, active compounds read low 0.977 | locus YER155C, strain BEM2 (second series), active compounds read low 0.973 | locus YER155C, strain BEM2, active compounds read low 1.01 | locus YER167W, strain BCK2, active compounds read low 1.06 | locus YFR010W, strain ubp6, active compounds read low 0.983 | locus YGL078C, strain dbp3, active compounds read low 0.982 | locus YGL086W, strain mad1, active compounds read low 0.996 | locus YGL167C, strain pmr1, active compounds read low 0.98 | locus YGL173C, strain kem1, active compounds read low 0.968 | locus YGL227W, strain vid30, active compounds read low 0.991 | locus YGL240W, strain doc1, active compounds read low 0.984 | locus YGL248W, strain PDE1, active compounds read low 1.03 | locus YGR135W, strain pre9, active compounds read low 0.982 | locus YGR252W, strain gcn5, active compounds read low 0.944 | locus YHR013C, strain ard1, active compounds read low 0.957 | locus YHR027C, strain rpn1, active compounds read low 0.973 | locus YHR030C, strain SLT2, active compounds read low 1.01 and 0.993 | locus YHR079C, strain IRE1 (second series), active compounds read low 1 | locus YHR079C, strain IRE1, active compounds read low 1.02 | locus YHR094C, strain hxt1, active compounds read low 0.988 | locus YHR129C, strain ARP1, active compounds read low 1.01 | locus YHR142W, strain chs7, active compounds read low 0.886 | locus YHR200W, strain rpn10, active compounds read low 1.01 | locus YIL066C, strain RNR3, active compounds read low 1.03 | locus YIL073C, strain SPO22, active compounds read low 1.05 | locus YIL125W, strain kgd1, active compounds read low 0.999 | locus YIR030C, strain dcg1, active compounds read low 0.994 | locus YJL092W, strain hpr5, active compounds read low 0.976 | locus YJL095W, strain BCK1 (second series), active compounds read low 0.991 | locus YJL095W, strain BCK1, active compounds read low 0.946 and 1 | locus YJL115W, strain asf1, active compounds read low 0.966 | locus YJL129C, strain trk1, active compounds read low 0.905 | locus YJL134W, strain LCB3, active compounds read low 0.989 | locus YJL154C, strain vps35, active compounds read low 0.995 | locus YJL164C, strain tpk1, active compounds read low 0.956 | locus YJL166W, strain qcr8, active compounds read low 0.971 | locus YJL168C, strain set2, active compounds read low 0.995 | locus YJL187C, strain SWE1 (second series), active compounds read low 0.994 | locus YJL187C, strain SWE1, active compounds read low 0.985 | locus YJR043C, strain POL32, active compounds read low 1.05
active: locus YDR137W, strain rgp1, active compounds read low 0.823 | locus YGL253W, strain hxk2, active compounds read low 0.909
